Data from the supplement of paper PMC10849652.
The full data set covers some 8,800 targets. This sample favours those with a hit. About 0.5% of all pairs of compound and target were hits.

How the values were obtained:
Experiment in all cases: log2 fold change, soluble protein after heating vs DMSO (PISA); higher = thermal stabilisation; K562 lysate, 10 uM; active = over 0.2 and 3.5 SD of the protein, either way, in both replicates (recomputed)
[1] = compound: CS(=O)(=O)CCNCc1ccc(-c2ccc3ncnc(Nc4ccc(OCc5cccc(F)c5)c(Cl)c4)c3c2)o1 [lapatinib]
Method in brief: (§1)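 A 30 min treatment with 10 μM compound was applied to crude K562 extract at 1 mg/mL protein in PBS pH 7.4 with 1 mM MgCl2. Heating for 3 min spanned 48°C-58°C, after which aliquots were pooled, adjusted to 0.5% NP-40 at 4°C and spun at 21,000xg for 90 min. TMTpro 16plex LC-MS/MS of the supernatant, with channel sums equalised, gave values recorded as log-two fold change in thermal stability against solvent controls, from duplicates.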

[2] = compound: CS(=O)(=O)N1CCN(Cc2cc3nc(-c4cccc5[nH]ncc45)nc(N4CCOCC4)c3s2)CC1 [pictilisib]
Method in brief: as §1

[3] = compound: C[C@@H](Oc1cc(-c2cnn(C3CCNCC3)c2)cnc1N)c1c(Cl)ccc(F)c1Cl [crizotinib]
Method in brief: as §1

[4] = compound: C[C@H](C1=CC=C(C=C1)C(=O)NC2=C3C=CNC3=NC=C2)N
Method in brief: as §1

[5] = compound: C[C@H](Nc1ncnc2nc[nH]c12)c1cc2cccc(Cl)c2c(=O)n1-c1ccccc1 [duvelisib]
Method in brief: as §1

[6] = compound: Cc1cc(Nc2cc(CN3CCOCC3)c3nc(C)c(Cc4ccc(Cl)cc4F)n3n2)n[nH]1 [gandotinib]
Method in brief: as §1

[7] = compound: Cc1cc(Nc2cc(N3CCN(C)CC3)nc(Sc3ccc(NC(=O)C4CC4)cc3)n2)n[nH]1 [tozasertib]
Method in brief: as §1

[8] = compound: Cc1ccc(NC(=O)c2ccc(CN3CC[C@H](N(C)C)C3)c(C(F)(F)F)c2)cc1Nc1nccc(-c2cncnc2)n1 [bafetinib]
Method in brief: as §1

[9] = compound: Cc1cccc(CC(=O)N2CCc3c2ccc(-c2cn(C)c4ncnc(N)c24)c3F)n1
Method in brief: as §1

[10] = compound: Cc1ccc(-n2nc(C(C)(C)C)cc2NC(=O)Nc2ccc(OCCN3CCOCC3)c3ccccc23)cc1 [doramapimod]
Method in brief: as §1

Measured: log2 fold change

PTK2 (UniProt Q05397)
inactive: [1] -0.116 | [2] 0.038 | [3] 0.414 | [4] 0.007 | [5] -0.076 | [6] 0.396 | [7] 0.026 | [8] -0.008 | [9] -0.117

PRMT5 (UniProt O14744)
Chain of UniProt O14744 (O14744 whole entry, looked up): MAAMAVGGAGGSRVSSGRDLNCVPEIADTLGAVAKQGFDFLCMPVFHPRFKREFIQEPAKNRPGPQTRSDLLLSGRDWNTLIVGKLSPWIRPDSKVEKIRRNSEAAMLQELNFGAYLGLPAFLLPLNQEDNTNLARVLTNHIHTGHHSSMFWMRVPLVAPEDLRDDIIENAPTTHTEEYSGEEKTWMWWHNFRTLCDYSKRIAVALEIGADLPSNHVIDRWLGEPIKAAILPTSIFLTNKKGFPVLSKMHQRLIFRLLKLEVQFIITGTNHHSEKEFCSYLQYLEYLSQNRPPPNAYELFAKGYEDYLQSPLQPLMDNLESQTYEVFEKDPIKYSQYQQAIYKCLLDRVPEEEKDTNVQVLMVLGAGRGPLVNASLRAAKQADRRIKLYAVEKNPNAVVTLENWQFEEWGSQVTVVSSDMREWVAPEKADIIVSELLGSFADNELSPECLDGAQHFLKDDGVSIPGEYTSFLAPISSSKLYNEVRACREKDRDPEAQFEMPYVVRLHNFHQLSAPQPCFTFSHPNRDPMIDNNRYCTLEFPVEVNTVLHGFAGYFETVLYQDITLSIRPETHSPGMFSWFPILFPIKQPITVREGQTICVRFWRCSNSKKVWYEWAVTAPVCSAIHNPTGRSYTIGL
inactive: [1] -0.029 | [2] -0.012 | [3] 0 | [4] -0.02 | [5] 0.158 | [6] 0.011 | [7] 0.017 | [10] -0.004 | [8] -0.021 | [9] -0.008

PIK3R2 (UniProt O00459)
active: [2] 0.318 | [5] 0.322
inactive: [1] -0.009 | [3] -0.018 | [4] 0.009 | [6] 0.043 | [7] 0.009 | [10] 0.014 | [8] -0.004 | [9] -0.016

POGK (UniProt Q9P215)
Chain of UniProt Q9P215 (Q9P215 whole entry, looked up): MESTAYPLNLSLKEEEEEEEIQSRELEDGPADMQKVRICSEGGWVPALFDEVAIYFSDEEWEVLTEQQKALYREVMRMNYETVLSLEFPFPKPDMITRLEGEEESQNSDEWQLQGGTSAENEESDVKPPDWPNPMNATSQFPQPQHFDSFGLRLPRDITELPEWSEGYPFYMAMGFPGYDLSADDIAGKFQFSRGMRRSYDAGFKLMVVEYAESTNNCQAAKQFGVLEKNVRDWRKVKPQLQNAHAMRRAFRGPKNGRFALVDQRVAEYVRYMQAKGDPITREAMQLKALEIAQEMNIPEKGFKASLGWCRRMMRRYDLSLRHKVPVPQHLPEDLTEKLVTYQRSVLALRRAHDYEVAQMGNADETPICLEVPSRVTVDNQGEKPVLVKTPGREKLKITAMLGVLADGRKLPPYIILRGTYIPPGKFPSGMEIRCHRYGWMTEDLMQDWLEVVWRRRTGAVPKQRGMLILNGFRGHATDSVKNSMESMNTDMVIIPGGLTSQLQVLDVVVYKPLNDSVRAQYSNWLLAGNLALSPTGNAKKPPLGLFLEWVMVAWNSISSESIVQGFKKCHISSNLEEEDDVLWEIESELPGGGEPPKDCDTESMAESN
inactive: [1] -0.055 | [2] -0.026 | [3] 0.022 | [5] 0.01 | [6] 0.095 | [7] -0.101 | [10] 0.111 | [8] -0.109 | [9] 0.142
active: [4] -0.384

PIK3CB (UniProt P42338)
active: [2] 0.497 | [5] 0.645
inactive: [1] -0.007 | [3] -0.068 | [4] 0.022 | [6] 0.096 | [7] 0.017 | [10] -0.006 | [8] -0.034 | [9] 0.012

PLEKHO2 (UniProt Q8TD55)
inactive: [1] 0.045 | [2] 0.184 | [3] 0.057 | [4] 0.039 | [5] 0.062 | [6] -0.018 | [7] -0.137 | [10] 0.005 | [8] -0.193 | [9] 0.07

PHOSPHO2 (UniProt C9JD35)
inactive: [3] 0.02 | [7] 0.234 | [10] -0.084

PHKG1 isoform 2 (UniProt Q16816)
inactive: [1] -0.166 | [3] 0.305 | [4] -0.553 | [5] -0.042 | [6] 0.655 | [7] -0.172 | [10] 0.038 | [9] 0.216

PIK3CG (UniProt P48736)
inactive: [3] -0.128 | [4] -0.158 | [5] 0.183 | [6] 0.14 | [7] -0.038 | [10] 0.04 | [8] -0.111 | [9] 0.075

PRR4 (UniProt Q16378)
inactive: [1] 0.047 | [4] 0.291 | [6] -0.34 | [7] 0.412 | [9] 0.252

PPP2R5C isoform 2 (UniProt Q13362)
Chain of UniProt Q13362 (Q13362 whole entry, looked up): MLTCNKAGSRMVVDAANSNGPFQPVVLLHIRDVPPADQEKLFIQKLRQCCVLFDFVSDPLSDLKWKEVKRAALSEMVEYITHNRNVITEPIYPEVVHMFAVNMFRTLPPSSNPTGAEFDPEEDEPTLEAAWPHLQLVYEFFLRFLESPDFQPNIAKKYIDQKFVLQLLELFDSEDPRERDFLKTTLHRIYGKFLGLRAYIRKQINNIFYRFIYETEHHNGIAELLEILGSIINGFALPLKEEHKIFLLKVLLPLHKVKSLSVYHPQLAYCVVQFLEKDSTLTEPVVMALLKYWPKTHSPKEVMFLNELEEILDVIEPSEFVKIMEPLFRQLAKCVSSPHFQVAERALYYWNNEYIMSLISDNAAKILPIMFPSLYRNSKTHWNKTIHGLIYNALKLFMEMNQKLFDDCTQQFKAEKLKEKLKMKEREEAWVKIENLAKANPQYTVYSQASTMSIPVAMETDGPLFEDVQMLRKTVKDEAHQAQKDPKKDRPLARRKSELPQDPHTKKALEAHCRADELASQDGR
inactive: [2] 0.151 | [3] 0.234 | [4] -0.021 | [5] -0.064 | [6] 0.026 | [10] -0.043 | [8] 0.103 | [9] -0.005

PHC1 (UniProt P78364)
inactive: [2] -0.025 | [3] 0.063 | [5] -0.025 | [7] 0.022 | [10] -0.254 | [8] 0

PHF14 (UniProt O94880)
inactive: [1] 0.199 | [2] -0.049 | [5] 0.024 | [7] -0.117 | [8] -0.013

NA (UniProt Q4G0T1)
Chain of UniProt Q4G0T1 (Q4G0T1 whole entry, looked up): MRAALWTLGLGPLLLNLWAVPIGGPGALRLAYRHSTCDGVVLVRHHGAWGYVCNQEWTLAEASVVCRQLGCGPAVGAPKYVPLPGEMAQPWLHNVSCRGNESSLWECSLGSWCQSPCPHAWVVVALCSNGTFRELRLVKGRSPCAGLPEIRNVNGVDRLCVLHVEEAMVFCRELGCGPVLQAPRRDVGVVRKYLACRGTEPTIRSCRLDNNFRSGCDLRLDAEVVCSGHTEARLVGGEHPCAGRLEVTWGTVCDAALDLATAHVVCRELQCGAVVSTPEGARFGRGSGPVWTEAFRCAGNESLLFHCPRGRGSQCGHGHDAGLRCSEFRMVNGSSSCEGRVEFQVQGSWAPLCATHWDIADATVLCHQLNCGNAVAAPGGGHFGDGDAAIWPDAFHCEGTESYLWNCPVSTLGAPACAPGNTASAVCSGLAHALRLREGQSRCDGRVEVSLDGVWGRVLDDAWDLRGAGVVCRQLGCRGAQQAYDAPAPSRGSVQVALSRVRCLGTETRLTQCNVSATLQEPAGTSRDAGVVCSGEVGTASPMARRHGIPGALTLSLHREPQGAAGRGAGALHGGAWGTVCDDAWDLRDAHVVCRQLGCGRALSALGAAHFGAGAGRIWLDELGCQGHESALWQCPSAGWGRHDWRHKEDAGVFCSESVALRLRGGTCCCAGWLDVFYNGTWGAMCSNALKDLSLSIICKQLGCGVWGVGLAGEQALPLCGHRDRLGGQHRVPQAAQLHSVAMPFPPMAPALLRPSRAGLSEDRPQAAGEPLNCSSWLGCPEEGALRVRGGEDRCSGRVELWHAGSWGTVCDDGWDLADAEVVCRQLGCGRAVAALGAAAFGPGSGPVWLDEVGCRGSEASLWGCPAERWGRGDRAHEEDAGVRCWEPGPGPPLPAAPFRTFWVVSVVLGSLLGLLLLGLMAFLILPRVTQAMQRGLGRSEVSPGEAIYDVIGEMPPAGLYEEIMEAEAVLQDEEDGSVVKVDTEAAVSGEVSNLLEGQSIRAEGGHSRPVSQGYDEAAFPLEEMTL
inactive: [3] 0.023 | [4] -0.044 | [5] 0.035 | [6] -0.015 | [10] 0.042 | [9] 0.034

PDIA4, A0A499FI48
inactive: [3] -0.063 | [5] -0.101 | [6] -0.18 | [10] -0.039 | [9] -0.154
active: [4] 1.32

PPP2R3C (UniProt Q969Q6)
Chain of UniProt Q969Q6 (Q969Q6 whole entry, looked up): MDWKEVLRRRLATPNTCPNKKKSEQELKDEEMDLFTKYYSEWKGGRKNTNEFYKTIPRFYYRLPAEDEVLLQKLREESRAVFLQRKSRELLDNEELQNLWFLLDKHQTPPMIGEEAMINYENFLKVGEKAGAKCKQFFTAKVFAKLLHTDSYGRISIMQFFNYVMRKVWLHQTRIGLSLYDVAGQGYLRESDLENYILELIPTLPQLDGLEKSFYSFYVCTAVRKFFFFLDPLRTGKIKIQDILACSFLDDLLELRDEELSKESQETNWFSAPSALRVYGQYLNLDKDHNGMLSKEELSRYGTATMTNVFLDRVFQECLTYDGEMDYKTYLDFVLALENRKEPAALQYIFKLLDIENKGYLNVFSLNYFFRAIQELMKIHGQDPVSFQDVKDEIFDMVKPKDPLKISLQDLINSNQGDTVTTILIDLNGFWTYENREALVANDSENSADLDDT
inactive: [1] 0.048 | [2] -0.029 | [4] -0.1 | [5] 0.028 | [6] -0.097 | [7] 0.036 | [8] 0.022 | [9] 0.023

PCBP2 (UniProt F8W0G4)
inactive: [2] 0.087 | [5] 0.358 | [7] -0.069 | [8] -0.223

PECR (UniProt Q9BY49)
inactive: [7] -0.053

PFN3 (UniProt P60673)
Chain of UniProt P60673 (P60673 whole entry, looked up): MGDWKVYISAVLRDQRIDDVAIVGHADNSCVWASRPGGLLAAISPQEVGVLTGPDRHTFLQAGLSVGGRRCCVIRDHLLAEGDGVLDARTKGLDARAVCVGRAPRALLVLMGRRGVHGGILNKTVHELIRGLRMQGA
inactive: [1] -0.199 | [3] -0.046 | [4] -0.458 | [6] 0.119 | [7] 0.155 | [10] 0.083 | [9] 0.193

PYGO2 (UniProt Q9BRQ0)
inactive: [2] -0.038 | [3] 0.067 | [4] 0.014 | [5] -0.046 | [6] 0.078 | [7] -0.076 | [10] 0.032 | [8] -0.046 | [9] -0.022

PPIC (UniProt P45877)
inactive: [2] -0.003 | [3] -0.131 | [4] -0.078 | [5] -0.095 | [6] -0.042 | [10] 0.086 | [8] -0.061 | [9] 0.079

PMS1 (UniProt P54277)
inactive: [2] -0.028 | [3] -0.004 | [4] 0.018 | [5] 0.018 | [6] -0.063 | [7] -0.053 | [10] -0.03 | [8] -0.064 | [9] -0.013

PPP1R12B isoform 6 (UniProt O60237)
inactive: [1] -0.079 | [2] 0.017 | [3] -0.347 | [5] 0.036 | [7] -0.015 | [10] 0.047 | [8] 0.05

PPME1 (UniProt Q9Y570)
inactive: [1] 0.002 | [2] 0.038 | [5] -0.017 | [7] 0.072 | [8] -0.081

PNPLA4 (UniProt P41247)
active: [10] 0.825
inactive: [3] -0.098 | [4] 0.121 | [5] 0.021 | [6] -0.019 | [7] -0.011 | [9] -0.138

PDE4DIP (UniProt E9PS60)
inactive: [3] -0.034 | [5] -0.077 | [6] 0.233 | [7] -0.026 | [10] 0.075 | [9] 0.147
active: [4] -0.688

PCBP2 (UniProt F8VRH0)
inactive: [1] -0.148 | [3] 0.023 | [4] -0.116 | [6] -0.042 | [10] -0.01 | [9] 0.072

PTK2B (UniProt Q14289)
Chain of UniProt Q14289 (Q14289 whole entry, looked up): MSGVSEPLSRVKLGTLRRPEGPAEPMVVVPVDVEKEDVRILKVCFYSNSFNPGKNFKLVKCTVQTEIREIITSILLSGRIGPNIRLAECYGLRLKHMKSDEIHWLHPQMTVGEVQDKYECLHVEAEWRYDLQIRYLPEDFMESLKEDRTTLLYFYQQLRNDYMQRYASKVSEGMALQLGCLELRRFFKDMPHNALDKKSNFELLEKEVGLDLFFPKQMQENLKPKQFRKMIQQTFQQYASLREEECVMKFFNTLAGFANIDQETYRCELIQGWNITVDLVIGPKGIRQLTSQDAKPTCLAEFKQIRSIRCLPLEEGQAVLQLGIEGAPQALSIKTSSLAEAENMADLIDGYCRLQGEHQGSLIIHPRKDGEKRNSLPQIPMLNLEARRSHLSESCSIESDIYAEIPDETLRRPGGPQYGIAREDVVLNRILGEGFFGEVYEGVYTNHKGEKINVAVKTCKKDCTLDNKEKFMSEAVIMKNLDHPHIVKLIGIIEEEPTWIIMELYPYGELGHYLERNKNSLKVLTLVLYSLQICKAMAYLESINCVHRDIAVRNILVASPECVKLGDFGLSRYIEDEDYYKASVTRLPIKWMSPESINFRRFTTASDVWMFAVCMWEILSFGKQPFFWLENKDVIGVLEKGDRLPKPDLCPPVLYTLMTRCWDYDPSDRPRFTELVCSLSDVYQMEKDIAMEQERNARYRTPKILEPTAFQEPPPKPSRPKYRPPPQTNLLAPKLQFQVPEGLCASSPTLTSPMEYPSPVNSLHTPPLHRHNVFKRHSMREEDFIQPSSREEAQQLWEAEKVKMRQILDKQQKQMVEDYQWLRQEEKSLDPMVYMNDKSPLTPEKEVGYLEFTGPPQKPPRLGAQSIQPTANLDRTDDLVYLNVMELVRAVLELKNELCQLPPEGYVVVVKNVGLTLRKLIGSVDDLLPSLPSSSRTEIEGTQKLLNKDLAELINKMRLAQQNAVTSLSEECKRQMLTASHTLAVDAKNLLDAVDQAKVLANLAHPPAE
inactive: [1] -0.075 | [2] -0.043 | [4] -0.026 | [5] -0.034 | [7] 0.019 | [8] 0.098 | [9] -0.05
active: [6] 0.385

PUF60 isoform 2 (UniProt Q9UHX1)
active: [4] 1.05
inactive: [1] -0.038 | [2] -0.003 | [3] 0.005 | [6] -0.09 | [7] -0.161 | [10] -0.058 | [8] -0.006 | [9] -0.09

PRIMPOL (UniProt Q96LW4)
inactive: [2] 0.02 | [3] -0.097 | [5] 0.003 | [7] -0.031 | [10] 0.014 | [8] -0.225

PPP1R14C (UniProt Q8TAE6)
active: [6] 0.358
inactive: [1] -0.044 | [2] -0.025 | [4] -0.022 | [5] 0.121 | [7] 0.08 | [8] 0.041 | [9] 0.336

PEX2 (UniProt P28328)
inactive: [1] -0.081 | [2] 0.035 | [3] -0.041 | [4] -0.04 | [5] -0.031 | [6] 0.096 | [10] -0.151 | [8] -0.218 | [9] 0.149

PREP (UniProt H0Y5Y0)
inactive: [1] -0.029 | [4] -0.304 | [6] 0.113 | [9] -0.153

PTK2 isoform 2 (UniProt Q05397)
inactive: [1] 0.049 | [2] 0.067 | [5] 0.298 | [7] 0.125 | [8] -0.087

PHGDH, A0A286YFE1
inactive: [1] -0.214 | [2] 0.114 | [5] 0.244 | [8] -0.313

PIAS2 (UniProt O75928)
Chain of UniProt O75928 (O75928 whole entry, looked up): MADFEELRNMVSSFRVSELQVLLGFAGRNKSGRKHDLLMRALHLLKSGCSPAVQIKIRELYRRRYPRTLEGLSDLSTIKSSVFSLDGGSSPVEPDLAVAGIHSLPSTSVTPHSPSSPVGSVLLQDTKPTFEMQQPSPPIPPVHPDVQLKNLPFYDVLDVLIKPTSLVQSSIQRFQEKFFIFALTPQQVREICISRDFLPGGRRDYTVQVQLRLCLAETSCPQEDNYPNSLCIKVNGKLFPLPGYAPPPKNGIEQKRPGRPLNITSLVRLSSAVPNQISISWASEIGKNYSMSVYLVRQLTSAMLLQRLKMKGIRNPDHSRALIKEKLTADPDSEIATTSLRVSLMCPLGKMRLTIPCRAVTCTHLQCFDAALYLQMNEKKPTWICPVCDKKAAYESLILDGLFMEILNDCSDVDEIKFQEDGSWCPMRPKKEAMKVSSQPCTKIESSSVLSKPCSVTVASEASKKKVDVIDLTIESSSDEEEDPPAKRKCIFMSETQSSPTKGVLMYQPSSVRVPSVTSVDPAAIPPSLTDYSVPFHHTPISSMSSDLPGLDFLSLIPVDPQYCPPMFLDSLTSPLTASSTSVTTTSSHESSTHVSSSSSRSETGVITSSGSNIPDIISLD
inactive: [3] -0.045 | [5] 0.075 | [7] 0.048 | [10] -0.007

PRKD3 (UniProt O94806)
active: [4] -0.643
inactive: [1] 0.031 | [2] 0.019 | [3] -0.199 | [6] 0.423 | [7] 0.092 | [10] -0.075 | [8] -0.086 | [9] 0.46

PTMA isoform 2 (UniProt P06454)
inactive: [2] -0.053 | [8] -0.02

POLR2F (UniProt U3KPV3)
inactive: [5] 0.012 | [7] 0.109

POM121C (UniProt A8CG34)
inactive: [1] 0.164 | [2] 0.19 | [4] 0.007 | [6] 0.051 | [8] 0.135 | [9] -0.091

PIM1 isoform 2 (UniProt P11309)
inactive: [2] 0.084 | [3] -0.107 | [4] 0.096 | [5] 0.081 | [6] -0.121 | [7] 0.046 | [10] -0.012 | [8] -0.043 | [9] -0.025

PCLAF (UniProt Q15004)
inactive: [2] 0.015 | [3] 0.024 | [4] -0.079 | [5] 0.037 | [6] 0.108 | [7] -0.029 | [10] 0.009 | [8] -0.01 | [9] 0.05
